Inhibition data for 40 compounds are collected here from PubChem BioAssay.

Active and inactive are the calls of the source.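 How the source made its calls: active means inhibition above the hit cutoff set in the earlier primary screen (cut at about 27% in these data); inactive means the rest.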

Protein phosphatase methylesterase 1 (Homo sapiens), sequence (Q9Y570 whole entry, looked up): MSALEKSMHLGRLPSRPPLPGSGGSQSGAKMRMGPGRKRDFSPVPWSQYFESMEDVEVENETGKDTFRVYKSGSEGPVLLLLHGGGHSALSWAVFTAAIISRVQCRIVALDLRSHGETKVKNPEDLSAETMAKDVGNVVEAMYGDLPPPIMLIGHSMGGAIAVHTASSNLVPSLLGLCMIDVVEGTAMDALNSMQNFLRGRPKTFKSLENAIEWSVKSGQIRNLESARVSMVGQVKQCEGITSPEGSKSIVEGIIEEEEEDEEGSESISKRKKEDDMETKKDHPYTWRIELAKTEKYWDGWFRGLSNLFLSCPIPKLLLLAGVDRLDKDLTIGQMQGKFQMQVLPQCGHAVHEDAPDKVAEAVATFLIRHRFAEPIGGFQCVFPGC

The assay has as its target Protein phosphatase methylesterase 1 (Homo sapiens) (UniProt Q9Y570). Briefly: human PME-1 methylesterase inhibition confirmation – biochemical, fluorescence polarization, FP-Rh probe, triplicate (AID 2171).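 Further: 0% = enzyme with DMSO and 100% = wells lacking PME-1.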 Conditions: recombinant PME-1, FP-Rh probe fluorescence polarization; at 5.9 µM; hits give high values.
The inhibition is the drop in the measured response relative to a control, in per cent. `CC(=O)Oc1ccc2c(c1)Oc1cc(OC(C)=O)ccc1C21OC(=O)c2ccccc21`: the inhibition was 148% (active).
On to `C/C(=N/Nc1ccnc2cc(Cl)ccc12)c1ccc(N)cc1`, for which the inhibition is 26% (inactive).
For the compound `Cc1cccc2cc(/C=N/Nc3ccc(C(=O)O)cc3)c(Cl)nc12`, the inhibition was 43.7% (active).
The figure for `COCCN=c1scc(-c2cc(OC)c(OC)c(OC)c2)n1/N=C/c1c(C)[nH]c2ccccc12` is 18.7% (inactive); for `CCn1cc(C(=O)NCCCN2CC(C)CC(C)C2)c(=O)c2cc(S(=O)(=O)N(C)C3CCCCC3)ccc21` (stereo not given) it is 35.6% (active).
For `Cc1ccc(-n2[nH]c(C)c(/C=N/Nc3ccc([N+](=O)[O-])cc3[N+](=O)[O-])c2=O)cc1C`, the inhibition is 33.5% (active).
In the case of `CCOc1ccc(NC(C(=O)Nc2cccc(C(C)=O)c2)c2ccccc2)cc1` (stereo not given) it was 33.5% (active); in that of `N#CCC(=O)Nc1ccc(C(=O)OCC(=O)Nc2ccccc2Sc2ccccc2)cc1`, -19% (inactive); in that of `Cc1ccc(O)c(C(=O)c2cc(C#N)c(=O)n(-c3nccs3)c2)c1`, -1.15% (inactive).
The figure for `CC(C)Oc1ccc(S(=O)(=O)N2CCCCC2)cc1NC(=O)CN1C(=O)NC(C)(c2ccccc2)C1=O` (stereo not given) is 42.6% (active); for `COc1ccc(N=Nc2nc3cc(Br)c(Br)cc3n2C)c(OC)c1` it is 50.6% (active); for `CN=c1scc(-c2cccs2)n1/N=C/c1ccc(O)c(O)c1O` it is 50.1% (active).
Regarding `COc1ccc2oc(C(=O)OCC(=O)N3CCN(S(=O)(=O)c4ccc(C)cc4)CC3)c(C)c2c1`, the inhibition is 17.9% (inactive).
Turning to `O=c1[nH]n2c(=O)c3c([nH]c2c1N=Nc1cccc(Cl)c1)CCCC3`, the inhibition is 61.8% (active).
In the case of `CC1=C([N+](=O)[O-])C(c2cccc(Br)c2)C2=C(N1)c1ccccc1C2=O` (stereo not given) it was 11.9% (inactive); in that of `CCOC(=O)CCc1c(C)nc(SCCCn2c(=O)[nH]c3ccccc32)c(C#N)c1C`, 22.6% (inactive).
In the case of `COc1ccccc1NC(=O)CCC(=O)Nc1nnc(C(F)(F)F)s1` it was 4.64% (inactive).
The figure for `CCn1c(CSc2nnc(-c3ccncc3)n2CCOC)nc2cc(C(=O)O)ccc21` is 51.1% (active).
With `Cc1ccc(-n2c(O)c(/C=N/Nc3ccc(S(=O)(=O)N4CCOCC4)cc3[N+](=O)[O-])c3ccccc3c2=O)c(C)c1`, the inhibition is 37.9% (active).
The figure for `COc1cc(/C=N/NC(=O)c2cc3c(ccc4ccccc43)o2)cc(OC)c1O` is 29% (active); for `O=C(CN1CCCc2ccccc21)N/N=C/c1c(O)ccc2ccccc12` it is 5.54% (inactive); for `Cc1ccsc1C=Nc1ccc(O)cc1` it is 3.81% (inactive).
In the case of `CCN(CC)S(=O)(=O)c1ccc(Cl)c(NC(=O)COC(=O)c2ccc(O)cc2)c1` it was 24.9% (inactive); in that of `CCN(CC)c1ccc(/C=N/NC(=O)c2cccc(S(=O)(=O)Nc3ccccc3OC)c2)c(O)c1`, 25.8% (inactive); in that of `C#CCN1c2ccccc2Sc2cccnc21`, 1.92% (inactive).
Regarding `Cc1cc(-c2nnc(SCC(=O)Nc3nc(-c4ccc(Cl)cc4)cs3)o2)no1`, the inhibition was -22.5% (inactive).
On to `CCCCNc1c2c3c(cccc3n(C)c1=O)C(=O)c1ccccc1-2`, for which the inhibition was 71.1% (active).
`COC(=O)N1C(=O)[C@](c2ccc(OC)cc2)(C(C)C)N1C(=O)OC`: the inhibition is 48.2% (active).
With `COc1ccc2oc(=O)c(-c3csc(Nc4cccc(O)c4)n3)cc2c1`, the inhibition is 9.36% (inactive).
The figure for `Brc1ccc(C2Nc3cccc4cccc(c34)N2)s1` is 20.5% (inactive); for `CCn1c(=O)c2cc(C(=O)Nc3ccc(OC)cc3OC)sc2c2ccccc21` it is 21.5% (inactive).
In the case of `Fc1ccc2nc(Nc3nc4cc5c(cc4s3)OCCO5)sc2c1` it was 77.5% (active); in that of `O=C(c1ccc2c(c1)OCO2)N1CCCC(c2ccccc2)C1` (stereo not given), 22% (inactive); in that of `Cc1nn(-c2ccc(Br)cc2)c(=O)c2ccccc12`, 4.4% (inactive).
The figure for `O=C(CSc1c(F)c(F)cc(F)c1F)Nc1ccc(C2SCCS2)cc1` is 5.01% (inactive); for `Oc1[nH]c2ccccc2c1N=Nc1ncnc2c1oc1ccccc12` it is 35% (active).
For `CSc1ccccc1C(=O)NCCCn1ccnc1`, the inhibition is 5.36% (inactive).
In the case of `O=c1ccc2ccc(Oc3ccc([N+](=O)[O-])cc3[N+](=O)[O-])cc2o1` it was 25.6% (inactive).
In the case of `COc1ccccc1NC(=O)c1sc2nc(-c3ccco3)ccc2c1N` it was 71.6% (active).
In the case of `Cc1c(C(=O)N/N=C/c2ccc(O)c(Br)c2)sc(N)c1C#N` it was 49.7% (active).
